Source: PubChem (several laboratories)
ROMK mod – modulators of human ROMK potassium channel; 2% of 130,000 active; Tet-inducible ROMK, thallium flux fluorescence; actives lie on both sides; B-score at 10 µM; P48048;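 active means signal ratio slope over the read window, or its plate-corrected B-score, at least 3 SD from the plate mean, either direction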;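 further: B-score of the F/F0 ratio slope over 7 to 12 s after thallium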
Target sequence (P48048 whole entry, looked up): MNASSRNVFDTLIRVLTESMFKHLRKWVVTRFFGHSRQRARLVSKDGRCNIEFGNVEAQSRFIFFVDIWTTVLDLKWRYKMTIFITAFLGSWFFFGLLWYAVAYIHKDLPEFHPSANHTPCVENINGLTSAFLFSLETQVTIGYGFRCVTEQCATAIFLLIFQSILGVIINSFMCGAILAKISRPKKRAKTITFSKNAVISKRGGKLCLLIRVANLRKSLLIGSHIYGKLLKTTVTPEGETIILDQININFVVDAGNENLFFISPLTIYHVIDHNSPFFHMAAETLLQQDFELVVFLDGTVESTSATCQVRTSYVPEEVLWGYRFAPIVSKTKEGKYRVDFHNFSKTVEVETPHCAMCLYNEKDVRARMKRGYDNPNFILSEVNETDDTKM
WT yeast gro inh – growth inhibition of WT yeast, mitochondrial fusion screen | mitochondrial fusion phenotypic screen, WT strain | inhibition, % at 10 µM | 2.1% of 190,000 active | AID 1362; in the data active means inhibition above about 58%; tested in S. cerevisiae
Calpain2 inh – calpain II (pig) inhibition; purified calpain II, fluorogenic peptide substrate, 30 min; 0.37% of 220,000 active; inhibition, % at 16 µM;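 active means inhibition above about 50%, limit read from the data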
Cl transport mod – modulators of human KCC2 chloride dependent transport | KCC2 cells, thallium flux FluoZin-2 fluorescence | B-score of Tl+ flux slope (higher = more flux/activation; lower = inhibition) at 10 µM | 2.2% of 190,000 active | AID 1456;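 active means thallium flux slope and its plate-corrected score both differing from the plate sample mean at a set confidence after two filtering rounds, in either direction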;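 further: slope of fluorescence scaled to starting intensity during 10 to 20 s after thallium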
L major viab – reduces viability of Leishmania major promastigotes. 9% of 200,000 active. inhibition, % at 10 µM. AID 1063. resazurin fluorescence viability; in the data active means inhibition above about 50%;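 further: promastigotes grown with compound for 44 hours at 28 °C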
* hit, by the source's call. An excerpt weighted towards active compounds, which were near 12% of everything screened.

Screening Cc1ccc(/C=N/Nc2ccnc3cc(Cl)ccc23)c(C)c1 returned ROMK mod 0.093, WT yeast gro inh 98, Calpain2 inh -29, Cl transport mod -0.87 and L major viab 100*.
O=C(Nc1ccc([N+](=O)[O-])cc1)c1cc2ccccc2nc1Cl was read as Calpain2 inh 15 and Cl transport mod 0.61.
Screening C=CCc1ccccc1OCC(O)CN1CCN(c2ccc(OC)cc2)CC1 (configuration not stated) returned WT yeast gro inh -5, Calpain2 inh 11 and L major viab 70*.
S=C(NCCc1ccccc1)N/N=C/c1ccc(Cl)cc1 was read as ROMK mod 0.39, Calpain2 inh 5 and Cl transport mod 0.46.
Screening O=C(N/N=C/c1ccncc1)c1ccccc1OCc1ccc(Br)cc1 returned ROMK mod 0.42, WT yeast gro inh 9, Calpain2 inh 6, Cl transport mod -2.8 and L major viab 100*.
For O=S(=O)(c1ccccc1)N1CCN=C1SCc1ccc(Cl)c(Cl)c1 the results were ROMK mod -0.15, WT yeast gro inh 53, Calpain2 inh 13, Cl transport mod -0.89 and L major viab 51*.
Screening O=C1[C@@H]2[C@H]3CC[C@H](C3)[C@@H]2C(=O)N1O returned Calpain2 inh 10 and Cl transport mod 0.5.
CCOC(=O)C1=C(N)N(c2cc(S(=O)(=O)N3CCOCC3)ccc2Cl)C(=O)C1 was read as ROMK mod 0.011, WT yeast gro inh -1, Calpain2 inh -59, Cl transport mod 0.68 and L major viab -9.
Screening O=C(COc1ccc(Cl)cc1Cl)NNC(=S)NCc1ccco1 returned ROMK mod -1.7, WT yeast gro inh 76*, Calpain2 inh -22, Cl transport mod 3.7 and L major viab 0.
Screening COc1cccc2c(Cl)c(CCCl)c(C)nc12 returned ROMK mod -0.01, WT yeast gro inh 11, Calpain2 inh -4, Cl transport mod -2.1 and L major viab 11.
For Oc1c(Br)cc2oc3c(c2c1CNCc1ccccc1)CCCC3 the results were ROMK mod 2.9*, WT yeast gro inh 16, Calpain2 inh -44, Cl transport mod 1.3 and L major viab 43.
`Cc1cc(C)nc(Sc2ccc([N+](=O)[O-])cc2[N+](=O)[O-])n1` gave ROMK mod 0.23, WT yeast gro inh -3, Calpain2 inh -4, Cl transport mod 0.57 and L major viab 87*.
For CCc1ccc(NC(=S)N(Cc2cccc(Br)c2)CC2CCC(C(=O)O)CC2)cc1 (configuration not stated) the results were ROMK mod 2.2, WT yeast gro inh 48, Calpain2 inh -27, Cl transport mod -1.9 and L major viab 2.
`S=C(NCCc1ccccc1)NCCc1ccccc1` gave ROMK mod 0.62, WT yeast gro inh 62*, Calpain2 inh -7, Cl transport mod -2.4 and L major viab 1.
CN(C)C(CNC(=S)Nc1cccc(Cl)c1)c1cccnc1 (configuration not stated) was read as ROMK mod 0.82, WT yeast gro inh -9, Calpain2 inh -21, Cl transport mod 0.79 and L major viab 3.
COc1ccc(C[C@H]2c3cc(O)c(OC)cc3CC[N+]2(C)[O-])cc1O (some centres not stated) was read as Calpain2 inh -153 and Cl transport mod 0.43.
For O=[N+]([O-])c1ccc(S(=O)(=O)NCCN2CCOCC2)cc1 the results were ROMK mod 0.6, WT yeast gro inh 5, Calpain2 inh 20, Cl transport mod 0.12 and L major viab -4.
Screening Cc1ccccc1CS(=O)(=O)c1nnc([C@H](CC(C)C)NC(=O)OC(C)(C)C)o1 returned WT yeast gro inh 75*, Calpain2 inh 22, Cl transport mod -3.2 and L major viab -5.
COC(=O)CNC(c1ccccc1)c1cc(Cl)ccc1NC(=O)c1cccc(Cl)c1 (configuration not stated) was read as ROMK mod -0.67, WT yeast gro inh 58*, Calpain2 inh 20, Cl transport mod -1.9 and L major viab 6.
Screening CN(C)CC(=O)c1ccc(-c2ccccc2)cc1 returned ROMK mod -0.22, WT yeast gro inh -7, Calpain2 inh -31, Cl transport mod -0.21 and L major viab 86*.
`CCNc1nc(C)nc2c1oc1ccccc12` gave ROMK mod -0.12, WT yeast gro inh 9, Calpain2 inh -1 and L major viab 33.
`Cc1ccc(C2C=NN(c3ccccc3)C2=O)cc1` (configuration not stated) gave WT yeast gro inh -3, Calpain2 inh -13 and L major viab -14.
